About 79,000 compounds went through this panel and 15% of them were active in at least one assay; those are over-represented in the sample as a whole. The source made the active and inactive calls. Cut-off read from the data, not from the text of the source: active = growth inhibition above about 70%; inactive = the rest.
What was measured:
[1] = NCI Yeast Anticancer Drug Screen. Data for the rad50 strain (AID 155);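 note: 0% = growth of vehicle-only cultures of the same strain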; conditions: S. cerevisiae rad50 strain growth inhibition, hits give high values
Outline: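 Inhibition values express reduced yeast growth in compound-treated cultures relative to vehicle-treated controls.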

[2] = NCI Yeast Anticancer Drug Screen. Data for the mec2-1 strain (AID 157); conditions: S. cerevisiae mec2-1 strain, hits give high values
Outline: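 Growth inhibition is read against vehicle-treated controls after compound exposure of the mec2-1 yeast strain, which is defective in DNA damage repair or cell cycle control.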

[3] = NCI Yeast Anticancer Drug Screen. Data for the sgs1 mgt1 strain (AID 161);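 note: 0% = growth of cultures given vehicle only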; conditions: S. cerevisiae sgs1 mgt1 strain, hits give high values
Outline: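 Growth of a repair-deficient yeast mutant was monitored after compound treatment and expressed as inhibition relative to vehicle-treated cultures.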

[4] = NCI Yeast Anticancer Drug Screen. Data for the cln2 rad14 strain (AID 165);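 note: 0% = growth equal to vehicle treated cultures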; conditions: S. cerevisiae cln2 rad14 strain, hits give high values
Outline: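 Growth inhibition, relative to vehicle-treated controls, is the read-out. The test organism is a yeast strain with defined genetic alterations, cln2 rad14.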

[5] = NCI Yeast Anticancer Drug Screen. Data for the bub3 strain (AID 167); conditions: S. cerevisiae bub3 mutant strain, hits give high values
Outline: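 Steps: expose the mutant yeast strain to compound; grow alongside vehicle-treated cultures; measure growth; express inhibition against the vehicle cultures.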

[6] = NCI Yeast Anticancer Drug Screen. Data for the mlh1 rad18 strain (AID 175); conditions: S. cerevisiae mlh1 rad18 strain growth inhibition, hits give high values
Outline: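 Cells of a genetically altered yeast strain, deficient in DNA damage repair, were treated with compound. Their growth was then compared with that of vehicle-treated cultures to give inhibition.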

[7] = at 5.0 µM (retest, dose inferred, filed as 0.5)
[8] = at 50.0 µM (retest, dose inferred, filed as 5.0)

Measured: growth inhibition

Cc1nc(-c2cccc(Cl)c2)oc1-c1ccccc1
active: [1]; [8] 78% | [2]; [8] 78% | [3]; [8] 85% | [4]; [8] 80% | [5]; [8] 76% | [6]; [8] 76%
inactive: [1]; [7] 2% | [1]; at 50.0 µM 28.4% | [2]; [7] 8% | [2]; at 50.0 µM 27.8% | [3]; [7] 17% | [3]; at 50.0 µM 40.2% | [4]; [7] 1% | [4]; at 50.0 µM 53.4% | [5]; [7] -3% | [5]; at 50.0 µM 47.8% | [6]; [7] 4% | [6]; at 50.0 µM 58.5%

CCC(Sc1ccccc1[N+](=O)[O-])[N+](=O)[O-] (stereo not drawn)
active: [1]; at 50.0 µM 88.7% | [2]; at 50.0 µM 90.8%
inactive: [1]; [7] 1% | [1]; [8] 0% | [2]; [7] 0% | [2]; [8] -4% | [3]; [7] 3% | [3]; [8] -1% | [3]; at 50.0 µM 49.1% | [4]; [7] -2% | [4]; [8] -6% | [4]; at 50.0 µM 43.7% | [6]; [7] -1% | [6]; [8] 1% | [6]; at 50.0 µM 55.1%

CCOC(=O)C1SC(=Nc2ccc(Cl)cc2C)N=C1C (stereo not drawn)
inactive: [1]; [7] 29% | [2]; [7] 25% | [3]; [7] 32% | [4]; [7] 22% | [5]; [7] 24% | [6]; [7] 35%
active: [1]; [8] 98% | [1]; at 50.0 µM 89% | [2]; [8] 97% | [2]; at 50.0 µM 92.2% | [3]; [8] 99% | [3]; at 50.0 µM 91.7% | [4]; [8] 97% | [4]; at 50.0 µM 90.2% | [5]; [8] 98% | [5]; at 50.0 µM 91.2% | [6]; [8] 98% | [6]; at 50.0 µM 90%

O=C(O)C(Cc1ccc(O)cc1)NC(=O)N(c1ccccc1)c1ccccc1 (stereo not drawn)
inactive: [1]; [7] 0% | [1]; [8] 38% | [1]; at 50.0 µM 17.2% | [2]; [7] -11% | [2]; [8] 52% | [2]; at 50.0 µM 25.1% | [3]; [7] -205% | [3]; at 50.0 µM 30.8% | [4]; [7] 3% | [4]; [8] 39% | [4]; at 50.0 µM 61.6% | [5]; [7] 2% | [5]; [8] 28% | [5]; at 50.0 µM 19% | [6]; [7] -4% | [6]; at 50.0 µM 28.5%
active: [3]; [8] 79% | [6]; [8] 74%

CCN(CC)C(=S)N/N=C(/c1ccccc1)c1ccccn1
active: [1]; [8] 96% | [1]; at 50.0 µM 70.7% | [2]; [7] 92% | [2]; [8] 97% | [2]; at 50.0 µM 76.9% | [3]; [8] 97% | [3]; at 50.0 µM 81.8% | [4]; [7] 80% | [4]; [8] 95% | [4]; at 50.0 µM 81.8% | [6]; [7] 96% | [6]; [8] 97% | [6]; at 50.0 µM 83.1%
inactive: [1]; [7] 42% | [3]; [7] 44%

COC(=O)C12OCC34C(CC5C(C)C6=CC(=O)OC6=CC5(C)C3C(O)C1O)OC(=O)C(O)C24 (stereo not drawn)
inactive: [1]; [7] 26% | [2]; [7] 30% | [3]; [7] -18% | [5]; [7] -2% | [6]; [7] 33%
active: [1]; [8] 84% | [1]; at 50.0 µM 89.7% | [2]; [8] 82% | [2]; at 50.0 µM 91.4% | [3]; [8] 94% | [3]; at 50.0 µM 91% | [5]; [8] 95% | [5]; at 50.0 µM 89.3% | [6]; [8] 93% | [6]; at 50.0 µM 81.3%

Oc1c(Br)ccc2cccnc12
active: [1]; [8] 99% | [1]; at 50.0 µM 87.2% | [2]; [8] 99% | [2]; at 50.0 µM 91.2% | [3]; [8] 99% | [3]; at 50.0 µM 83.8% | [4]; [8] 98% | [4]; at 50.0 µM 88.6% | [5]; [8] 99% | [5]; at 50.0 µM 88.5% | [6]; [8] 98% | [6]; at 50.0 µM 82.3%
inactive: [1]; [7] 26% | [2]; [7] 23% | [3]; [7] 4% | [4]; [7] 0% | [5]; [7] 1% | [6]; [7] 1%

CN(Cc1cc(Cl)cc(Cl)c1O)Cc1c(O)ccc2ccccc12
inactive: [1]; [7] 31% | [2]; [7] 14% | [3]; [7] 10% | [4]; [7] -34% | [5]; [7] -11% | [6]; [7] 12%
active: [1]; [8] 100% | [1]; at 50.0 µM 98.5% | [2]; [8] 100% | [2]; at 50.0 µM 98.3% | [3]; [8] 99% | [3]; at 50.0 µM 98.7% | [4]; [8] 99% | [4]; at 50.0 µM 98.1% | [5]; [8] 100% | [5]; at 50.0 µM 98.6% | [6]; [8] 99% | [6]; at 50.0 µM 98.5%

Cn1c(=O)c2c3oc(=O)cc(O)c3c(=O)n3c4ccccc4n(c1=O)c23
inactive: [1]; [7] 38% | [2]; [7] 29% | [2]; [8] 69% | [2]; at 50.0 µM 19.9% | [3]; [7] 35% | [3]; at 50.0 µM 45% | [4]; [7] 34% | [4]; [8] 45% | [4]; at 50.0 µM 42.5% | [6]; [7] 53% | [6]; at 50.0 µM 42.1%
active: [1]; [8] 83% | [1]; at 50.0 µM 74.8% | [3]; [8] 86% | [6]; [8] 92%

Cc1ccc2c(c1)C1(SC(C)C(=O)N1c1ccc(F)cc1)C(=O)N2 (stereo not drawn)
active: [1]; [8] 98% | [1]; at 50.0 µM 99% | [2]; [8] 99% | [2]; at 50.0 µM 98.8% | [3]; [8] 98% | [3]; at 50.0 µM 98.8% | [4]; [8] 98% | [4]; at 50.0 µM 97.8% | [5]; [8] 99% | [5]; at 50.0 µM 98.6% | [6]; [8] 99% | [6]; at 50.0 µM 99%
inactive: [1]; [7] 11% | [2]; [7] 15% | [3]; [7] 14% | [4]; [7] 11% | [5]; [7] 10% | [6]; [7] 11%

— PubChem BioAssay (NCI)
